The values below come from PubChem BioAssay.

Experiment [1] deals with Human papillomavirus type 1a protein E7 (residues 44-93). Nature of the experiment: small molecules binding HPV E7 44-93 – biochemical, small-molecule microarray, residues 44-93, 635 nm fluorescence, primary screen (AID 1108).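 Further: E7 fragment applied at 1 µg/mL in TBST for 1 h at 4 C; score combines spot fluorescence with its signal to noise ratio.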 As to conditions: fluorescence 635 nm, higher = more signal.
Experiment [2] is described as follows: hepatitis C replication reporter changes, two-sided – Huh7 cells, luciferase reporter, HCV replication inhibitor project, primary screen (AID 1109).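 Further: huh7 hepatoma cells harbouring a luciferase neomycin HCV replicon reporter; luciferase luminescence as measure of HCV replicon replication; test concentration not given here.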 The conditions noted are these: Huh7 HCV replicon luciferase reporter, 48 h; higher = more signal. (Reporter assays use an easily measured gene product as a stand-in for the process of interest.)
Experiment [3] concerns the target Left-right determination factor 2 (Homo sapiens) (UniProt O00292). The experiment can be described thus: small molecules binding LEFTY2 protein – biochemical, small-molecule microarray, 635 nm fluorescence scan, primary screen (AID 1110). As to conditions: higher = more signal.
In experiment [4] the target is Calmodulin-1 (Homo sapiens) (UniProt P0DP23). The experiment can be described thus: small molecules binding calmodulin-1 with EGTA – biochemical, small-molecule microarray, Cy5-labelled CALM1, profiling panel (AID 1111).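 Further: labelled calmodulin applied in Tris saline Tween buffer holding calcium plus EGTA and DTT.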 As to conditions: Cy5-CALM1 binding fluorescence, higher = more signal.
Experiment [5] has the same target. The experiment can be described thus: small molecules binding Ca-loaded calmodulin-1 – biochemical, small-molecule microarray, Cy5-labelled CALM1, plus calcium, artefact control for SMM control-protein annotation, profiling panel (AID 1112).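 Further: score merges spot fluorescence with signal to noise from triplicate slides.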 The conditions noted are these: Cy5-CALM1 binding fluorescence, higher = more signal.
The nature of experiment [6]: probe aWnt5a binding to arrayed compounds – biochemical, biotinylated probe, 635/667 nm fluorescence, primary screen (AID 1113).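 Further: score merges 667 nm fluorescence intensity with signal-to-noise per printed feature.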 The conditions noted are these: small-molecule microarray, higher = more signal.
A short description of experiment [7]: probe aShh binding to arrayed compounds – biochemical, biotinylated probe, 635/667 nm fluorescence, primary screen (AID 1114).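 Further: probe is biotin-labelled aShh protein from a stem cell growth factor screen; measures binding of labelled protein to compounds printed on the slide; score merges feature fluorescence at 667 nm with signal-to-noise.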 The conditions noted are these: small-molecule microarray, higher = more signal.
The nature of experiment [8]: probe aNog binding to arrayed compounds – biochemical, biotinylated probe, 635/667 nm fluorescence, primary screen (AID 1115).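 Further: probe is biotinylated aNog protein used at 0.15 µg/mL for 1 h at 4 C; z-score combines 667 nm fluorescence of each spot with its signal to noise.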 As to conditions: small-molecule microarray, higher = more signal.
Experiment [9] deals with Torsin-1A-interacting protein 1 (Homo sapiens) (UniProt Q5JTV8). Nature of the experiment: compound microarray binding of lysate hLAP1 – cell lysate, small-molecule microarray, COS7 lysate, 635/667 nm fluorescence, primary screen (AID 1116). The conditions noted are these: 635 nm fluorescence, higher = more signal.
Sequence of Torsin-1A-interacting protein 1 (Homo sapiens) (Q5JTV8 whole entry, looked up): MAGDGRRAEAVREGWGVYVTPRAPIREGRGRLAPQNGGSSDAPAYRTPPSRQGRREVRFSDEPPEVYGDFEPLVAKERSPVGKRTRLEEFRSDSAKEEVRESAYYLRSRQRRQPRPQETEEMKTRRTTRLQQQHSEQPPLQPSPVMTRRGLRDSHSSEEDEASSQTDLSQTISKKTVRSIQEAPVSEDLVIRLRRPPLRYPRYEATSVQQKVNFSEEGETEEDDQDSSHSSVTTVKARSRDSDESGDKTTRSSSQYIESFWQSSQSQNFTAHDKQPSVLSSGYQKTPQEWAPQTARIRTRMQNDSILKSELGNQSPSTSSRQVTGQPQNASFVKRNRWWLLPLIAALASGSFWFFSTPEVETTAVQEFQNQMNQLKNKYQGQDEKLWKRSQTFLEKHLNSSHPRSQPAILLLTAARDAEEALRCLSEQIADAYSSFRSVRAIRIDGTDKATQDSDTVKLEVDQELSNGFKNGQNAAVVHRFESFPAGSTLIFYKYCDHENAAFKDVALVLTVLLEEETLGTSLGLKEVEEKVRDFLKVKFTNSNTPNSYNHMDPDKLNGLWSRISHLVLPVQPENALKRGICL
Experiment [10] concerns the target Alpha-bungarotoxin (Bungarus multicinctus) (UniProt P60615). Nature of the experiment: compounds binding labelled alpha-BTX control protein – biochemical, small-molecule microarray, Alexa647 label, 635/667 nm fluorescence, artefact control for SMM control protein annotation, profiling panel (AID 1117). The conditions noted are these: alpha-BTX-A647 binding fluorescence, higher = more signal.

Sequence of Alpha-bungarotoxin (Bungarus multicinctus) (P60615 whole entry, looked up): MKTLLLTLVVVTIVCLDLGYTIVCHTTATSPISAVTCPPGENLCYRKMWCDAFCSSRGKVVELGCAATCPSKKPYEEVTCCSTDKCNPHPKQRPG
Sequence of Left-right determination factor 2 (Homo sapiens) (O00292 whole entry, looked up): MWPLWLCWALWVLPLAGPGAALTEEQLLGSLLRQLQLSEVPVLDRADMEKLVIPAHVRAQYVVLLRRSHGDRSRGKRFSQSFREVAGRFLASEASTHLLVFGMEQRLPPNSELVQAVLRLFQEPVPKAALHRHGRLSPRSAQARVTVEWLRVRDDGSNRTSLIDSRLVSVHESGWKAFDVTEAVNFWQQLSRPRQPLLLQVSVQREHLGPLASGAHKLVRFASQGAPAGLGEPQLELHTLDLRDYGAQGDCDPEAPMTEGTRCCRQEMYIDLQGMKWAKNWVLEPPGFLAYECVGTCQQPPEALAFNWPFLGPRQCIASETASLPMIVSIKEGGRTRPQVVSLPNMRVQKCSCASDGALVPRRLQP

As for `C=CC[C@]1(C(N)=O)N=C(c2ccc(OCCCO)cc2)O[C@H]1c1ccccc1N=[N+]=[N-]`, the composite z-score came to 0.811 in experiment [1]; 0.0562 in experiment [3]; 0.85 in [4]; 0.0151 in experiment [5]; 0.0317 in [6]; 0.0611 in experiment [7]. In addition, the composite z-score was -0.153 in experiment [8], 1.29 in experiment [9] and 1.71 in [10]. Further, the z-score in experiment [2] was determined as 0.304.

For `O=C(O)C1=CC[C@H]2C(=O)N(c3ccccc3)C(=O)[C@@H]12`, the composite z-score in experiment [1] was 1.37; in [3], 0.412; in [4], 0.661; in experiment [5], -0.388; in experiment [6], 0.155; in experiment [7] it was 0.369. The results for the composite z-score in experiment [8], in experiment [9] and in experiment [10] were 0.883, 0.769 and 0.955, respectively. The compound also displayed a z-score in experiment [2] of 0.49.

In the case of `C=CC[C@]1(C(=O)NCCN2CCOCC2)N=C(c2ccc(OCCCO)cc2)O[C@H]1c1ccccc1`, the composite z-score was 1.35 in experiment [1]; 0.66 in experiment [3]; 0.0631 in experiment [4]; -0.442 in experiment [5]; 0.212 in experiment [6]; 0.398 in [7]. In addition, the composite z-score in experiment [8] was -0.103; in experiment [9] it was 1.24; in experiment [10], 0.429. Also, the z-score in experiment [2] is -0.633.

With `C=C(CC1([C@@H](NP(=O)(c2ccccc2)c2ccccc2)[C@H]2C[C@@H]2CCCC)CC1)c1cccc(OC)c1`, the composite z-score was 0.812 in experiment [1]; -0.872 in [3]; 1.48 in experiment [4]; 0.691 in [5]; 0.103 in experiment [6]; 0.313 in [7]. Further, the composite z-score in experiment [8] was 1.46; in [9], 0.182; in [10], -0.306. Also, the z-score in experiment [2] was -1.79.

In the case of `Cc1ccc(S(=O)(=O)N2[C@@H](c3ccccc3)C(C(=O)O)=CC[C@H]2c2ccc(F)cc2)cc1`, the composite z-score is 1.46 in experiment [1]; -1.25 in experiment [3]; -0.599 in experiment [4]; -0.388 in experiment [5]; 0.108 in [6]; -0.291 in experiment [7]. The composite z-score in experiment [8] was 0.325; in [9], 1.94; in experiment [10], 1.18. Besides, in [2], the z-score was -0.547.

In the case of `COC(=O)[C@@]1(Cc2ccc(F)cc2)[C@H]2c3cc(C(=O)N4CCCC4)n(C[C@H](O)CO)c3C[C@H]2CN1C(=O)c1ccccc1`, the composite z-score was 0.0716 in experiment [1]; -0.358 in experiment [3]; 2.69 in experiment [4]; 1.27 in experiment [5]; 0.429 in experiment [6]; 1.41 in experiment [7]. Moreover, the composite z-score was determined as 2.28 in experiment [8], 2.35 in experiment [9] and 0.185 in experiment [10]. The z-score in [2] is -0.948.

For the compound `N#Cc1ccc(NN2C(C(O)c3ccc(B(O)O)cc3)C=CC3CN(c4ccccc4)C(=O)C32)cc1` (stereo not given), the composite z-score in [1] is -0.664; in experiment [3] it was -0.193; in experiment [4] it was 0.0251; in experiment [5], -0.408; in [6] it was -0.144; in experiment [7] it was -0.237. For the same compound, the results for the composite z-score in experiment [8], in experiment [9] and in [10] were -0.196, 0.11 and -0.0348, respectively. This compound registered a z-score in experiment [2] of 0.277.

As to `C[C@]12C(=O)N(CCO)[C@@H]3C(=O)N(c4ccc(Cl)cc4)CC=CC31O[C@@H]1/C=C\CCCOC(=O)C12` (stereo not given in full), the composite z-score in experiment [1] was -0.576; in experiment [3], -1.59; in experiment [4] it was 0.409; in [5], 0.186; in experiment [6], -0.18; in experiment [7] it was -0.154. Also, the composite z-score is -0.153 in experiment [8], -0.759 in [9] and -0.181 in experiment [10]. The z-score in experiment [2] is -0.445.

With `COc1cc(Cc2cc3c(c(-c4ccccc4)n2)[Si](C(C)C)(C(C)C)OC3)cc(OC)c1OC`, the composite z-score was -1.82 in experiment [1]; 0.363 in experiment [3]; -0.651 in experiment [4]; -0.0062 in experiment [5]; -0.175 in experiment [6]; 0.915 in [7]. Further, the results for the composite z-score in [8], in experiment [9] and in experiment [10] were -0.359, -0.181 and 1.34, respectively. For the same compound, in experiment [2], the z-score came to 0.385.

`C=CCN1C(=O)[C@]2(O[C@H](CCO)[C@@H]([Si](C)(C)c3ccc(OC)cc3)[C@@H]2C)c2cc(N3C(=O)c4ccccc4Oc4ccccc43)ccc21`: the composite z-score in experiment [1] was 1.3; in experiment [3], 0.28; in [4], 1.2; in experiment [5] it was 0.323; in experiment [6], -0.0203; in experiment [7], -0.0709. Besides, the composite z-score in experiment [8] is -0.158; in [9] it was -0.0465; in [10], 0.378. Besides, the z-score in [2] is -5.05.

In the case of `CC(C)c1ccc(NN2C(C(O)c3ccccc3)C=CC3C(=O)N(c4ccccc4)C(=O)C32)cc1` (stereo not given), the composite z-score is 1.33 in experiment [1]; -0.636 in [3]; 0.793 in [4]; 0.7 in [5]; 0.235 in experiment [6]; 0.171 in [7]. Besides, the composite z-score in experiment [8] came to 0.0811; in experiment [9], 0.588; in [10], 1.67. For the same compound, the z-score in experiment [2] came out at 0.618.

In the case of `Cc1ccc(S[C@]2(C(=O)NCCN3CCOCC3)CC(=O)N(C(C)C)[C@@H]2c2ccc(CO)cc2I)cc1`, the composite z-score in [1] is 0.89; in experiment [3], -0.532; in experiment [4], -1.17; in experiment [5], -0.693; in experiment [6], -0.154; in experiment [7] it was -0.138. Further, the values for the composite z-score in experiment [8], in experiment [9] and in experiment [10] were -0.119, 0.974 and -1.08, respectively. Also, the z-score in experiment [2] was -2.32.

Turning to `COC(=O)C(CC#Cc1ccc2c(c1)[C@]1(C(=O)N2)[C@H](C(N)=O)[C@H]2C(=O)O[C@H](c3ccccc3)[C@H](c3ccccc3)N2[C@@H]1c1ccccc1OCCO)C(=O)OC`, the composite z-score was 1.47 in experiment [1]; 0.205 in [3]; 0.534 in [4]; 0.237 in experiment [5]; -0.0721 in [6]; -0.291 in experiment [7]. Further, the composite z-score in experiment [8] was -0.0604; in experiment [9], 1.87; in [10] it was 1.19. The compound also showed a z-score in experiment [2] of -3.34.

`COC(=O)[C@H](Cc1ccccc1)N1CC(C)(OC)O[C@@H](Cc2ccccc2)[C@H]1/C=C/C1CC1` (stereo not given in full): the composite z-score in experiment [1] was 0.208; in experiment [3], -0.17; in experiment [4], -0.0441; in experiment [5], -0.233; in experiment [6], -0.0239; in experiment [7] it was -0.198. For the same compound, the composite z-score was determined as 0.0299 in [8], 0.726 in experiment [9] and 0.2 in [10]. Further, the z-score in experiment [2] is -1.84.

In the case of `O=C(NCCN1CCOCC1)[C@@H]1c2ccccc2C(=O)N(CC23CC4CC(CC(C4)C2)C3)[C@H]1c1ccc(CO)cc1`, the composite z-score is 1.45 in [1]; 0.662 in experiment [3]; 1.7 in [4]; -0.236 in experiment [5]; -0.0519 in experiment [6]; -0.0362 in experiment [7]. Also, the composite z-score in [8] is -0.112; in experiment [9], 0.405; in experiment [10] it was 1.43. The compound also yielded a z-score in experiment [2] of -2.21.

Turning to `Cc1cccc([C@H]2C[C@H]3C(Br)=C[C@@]2(CO)C(=O)[C@]32CO2)c1`, the composite z-score was 0.863 in [1]; -0.427 in [3]; -0.496 in experiment [4]; -0.0921 in experiment [5]; -0.0566 in experiment [6]; -0.0348 in experiment [7]. For the same compound, the composite z-score in experiment [8] is 0.247; in [9] it was -0.374; in experiment [10], -0.357. This compound showed a z-score in [2] of -1.27.

For `CO[C@H]1O[C@H](CO)[C@@H](OC(=O)Nc2cccc(F)c2)[C@H](OC(=O)Nc2ccc3c(c2)OCO3)[C@@H]1OC(=O)Nc1ccc2c(c1)OCO2`, the composite z-score is 1.5 in experiment [1]; -0.0699 in [3]; 0.911 in experiment [4]; -1.04 in experiment [5]; 0.0186 in [6]; 0.214 in [7]. Also, the composite z-score was determined as 0.724 in [8], 1.46 in experiment [9] and 1.02 in experiment [10]. This compound showed a z-score in [2] of -1.14.
